Screening data: PubChem, The Scripps Research Institute Molecular Screening Center
Rows were chosen to be rich in hits. Some 3.4% of all compounds tested hit in one or more screens of this group.
TEAD-YAP block: TEAD-YAP interaction inhibition; HEK-TIYL cells, TEAD-Gal4/YAP UAS-luciferase luminescence; inhibition, % at 9.12 µM; 640,000 tested, 1.4% active; in the data active means inhibition above about 32%;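 further: 0% = median of test compound wells and 100% = reference inhibitor wells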
MITF inh: blocks human microphthalmia-associated transcription factor | AlphaScreen MITF homodimerization, bead proximity signal | inhibition, % at 2.6 µM | O75030 | 650,000 tested, 0.91% active; in the data active means inhibition above about 50%;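 further: 0% = vehicle wells with protein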
FBW7 activator: activators of human E3 ligase FBW7; AlphaScreen FBW7–phospho-cyclin E peptide binding, activator screen; normalized activity (activation), % at 26.1 µM; Q969H0; 650,000 tested, 0.13% active; in the data active means normalized activity above about 1.9%;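 further: purified mutant Fbw7 with reduced substrate affinity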
Target sequence (Q969H0 whole entry, looked up): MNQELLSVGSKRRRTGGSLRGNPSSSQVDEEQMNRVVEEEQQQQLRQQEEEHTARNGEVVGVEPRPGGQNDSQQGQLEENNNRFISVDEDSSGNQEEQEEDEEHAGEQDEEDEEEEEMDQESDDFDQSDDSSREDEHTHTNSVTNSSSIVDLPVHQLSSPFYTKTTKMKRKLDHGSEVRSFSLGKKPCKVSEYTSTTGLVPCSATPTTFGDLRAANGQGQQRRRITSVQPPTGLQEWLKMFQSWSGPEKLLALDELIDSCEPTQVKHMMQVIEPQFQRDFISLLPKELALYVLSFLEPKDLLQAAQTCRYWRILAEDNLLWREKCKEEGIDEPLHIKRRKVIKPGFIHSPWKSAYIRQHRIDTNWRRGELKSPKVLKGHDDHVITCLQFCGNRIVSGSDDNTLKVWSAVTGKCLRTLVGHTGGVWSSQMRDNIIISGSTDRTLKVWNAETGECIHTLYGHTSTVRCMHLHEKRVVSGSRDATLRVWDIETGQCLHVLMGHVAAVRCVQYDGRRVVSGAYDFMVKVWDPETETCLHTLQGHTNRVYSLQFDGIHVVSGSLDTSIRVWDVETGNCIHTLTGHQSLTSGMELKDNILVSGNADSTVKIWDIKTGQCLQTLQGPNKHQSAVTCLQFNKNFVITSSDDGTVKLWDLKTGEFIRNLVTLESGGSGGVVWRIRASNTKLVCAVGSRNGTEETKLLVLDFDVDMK
GPR151 ag: human GPR151 activation; activation, % at 11.2 µM; 650,000 tested, 1% active; PathHunter beta-arrestin GPR151 cells, luminescence; AID 1508602; in the data active means activation above about 4.9%;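 further: 0% = median of compound wells and 100% = cells with positive control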
Starred values were filed as active, the others as inactive; . = no result given.

SMILES	TEAD-YAP block	MITF inh	FBW7 activator	GPR151 ag
NS(=O)(=O)c1ccc(CNS(=O)(=O)c2cc(C(F)(F)F)ccc2Cl)cc1	2	4	0	1
O=C(Nc1cc([N+](=O)[O-])ccc1O)c1ccc2c(c1)C(=O)N(Cc1ccccc1)C2=O	16	-10	0	3
COc1ccc(CCNC(=O)c2cnc(Nc3cc(OC)c(OC)c(OC)c3)s2)cc1	-10	8	0	0
Cn1c(=N)c(C(=O)NCc2ccco2)cc2c(=O)n3ccccc3nc21	-1	15	0	-1
CCN(CC)c1ccc2c(C)cc(=O)oc2c1	-13	-5	1	2
Cc1nc(Nc2cc(Nc3ccccn3)c(C(F)(F)F)cn2)cc(-c2cncnc2)n1	32*	16	0	0
COc1ccc(NC(=O)COc2ccc(S(=O)(=O)NCC(C)C)cc2C)c(OC)c1	-2	8	0	2
CN(C)c1ccc(NC(=O)CN2CCN(c3ccc(Cl)cc3)CC2)cc1	-9	0	0	2
COc1cccc(Nc2cc(N3CCCCC3C)c3noc4c3c2C(=O)c2ccccc2-4)c1 (configuration not stated)	6	69*	-1	-1
COc1ccc(S(=O)(=O)Oc2cc(C)cc(C)c2CN2CCOCC2)cc1	37*	-11	0	0
CC1=C(C(=O)OCCc2ccccc2)C(c2ccccc2Cl)C2=C(CC(C)(C)CC2=O)N1 (configuration not stated)	-6	3	0	2
O=C1CCCN1C(=S)C(=S)N1CCCC1=O	99*	21	-2	1
Cc1noc(/C=C/c2ccco2)c1S(=O)(=O)N1CCC(C(=O)Nc2nccs2)CC1	-12	58*	0	0
COc1ccccc1NC(=O)C(=O)N1N=C2CCCCCC2C1(O)C(F)(F)F (configuration not stated)	3	1	0	-1
COCc1cc(CN2CCCCC2)c(O)c2ncccc12	76*	98*	-1	1
COc1cccc(CC2=NOC(C(=O)NCc3cnc4ccccc4c3)C2)c1 (configuration not stated)	35*	3	0	1
COC(=O)[C@H](COC(C)(C)C)NC(=O)OC1C(=O)c2cc(Br)ccc2O[C@H]1c1ccc2c(c1)OCO2 (some centres not stated)	.	12	1	-2
CC1C/C(=C/c2ccncc2)C(=O)/C(=C/c2ccncc2)C1 (configuration not stated)	94*	-3	0	1
O=C(Cc1ccccc1[N+](=O)[O-])Nc1ccc2c(c1)OCO2	-27	-6	0	-1
Cc1ccc(NC(=O)Cc2nn(C)c(=O)c3ccccc23)cc1	42*	-11	0	3
O=C(Nc1cccc([N+](=O)[O-])c1)c1cn(-c2ccccc2)nc1-c1ccncc1	-6	-5	0	-2
COc1ccc(C(=O)N2CCN(Cc3ccc(OC)c(Br)c3)CC2)cc1	4	43	1	-2
O=C1C2=CC[C@H]3C(=O)N(Cc4ccccc4)C(=O)[C@H]3[C@H]2[C@H](O)[C@@H]2O[C@H]12	.	-6	0	-4
CC(=O)Nc1ccc(C(=O)N2CCN(c3cccc(C)c3C)CC2)cc1	-11	-5	0	1
O=C(Nc1nc2ccccc2n1Cc1ccccc1Cl)c1ccccc1	0	-6	0	1
SMILES	TEAD-YAP block	MITF inh	FBW7 activator	GPR151 ag
Cc1cccn2c(=O)c3cc(C(=O)NC4CCCCC4)c(=N)n(CCCn4ccnc4)c3nc12	4	15	2.1*	-1
CCOC(=O)C(C)Oc1ccc2c(=O)c(Oc3ccc(OC)cc3)coc2c1 (configuration not stated)	7	3	0	0
COc1ccccc1CNc1ccc(C(=O)Nc2ccc(C)cc2C)cc1[N+](=O)[O-]	57*	7	1	2
CN1CCN(c2ncn(-c3ccc(Nc4nccc(-c5cc(F)cc(N6CCOCC6)c5)n4)cc3)n2)CC1	56*	-16	0	-1
CCc1ccc(CN2CCC(C(=O)N3CCN(CC)CC3)CC2)cc1	-3	45	0	0
COc1cccc(NC(=O)c2cnc(N3CCN(c4ccccc4OC)CC3)c3ccccc23)c1	20	5	0	0
CCN1/C(=C/C=C/c2oc3ccc4ccccc4c3[n+]2CC)Oc2ccc3ccccc3c21	78*	-8	0	2
Cc1cc(Nc2ccc3c(c2)OCCO3)nc(-n2nc(C)cc2C)n1	87*	5	0	-1
CN(C(=O)CCN1C(=O)c2ccccc2C1=O)C1CCCCC1	7	1	0	0
Cn1nc(CC(=O)Nc2ccc(F)cc2F)c2ccccc2c1=O	34*	1	0	-1
CCCCNc1nc(CC(=O)OC)nc2sc(C(=O)OCC)c(C)c12	-5	-2	0	-1
O=C(Cn1nc(-c2ccncc2)oc1=O)N1CCc2ccccc21	0	7	0	-1
CC(=O)Nc1ccc(/C=c2\sc3nc4ccccc4n3c2=O)cc1	57*	11	0	0
COc1c(C(=O)Nc2ccc3c(c2)C(=O)N(C)C3=O)cc2ccccc2c1Br	-2	15	0	0
O=C(NCCO)Nc1ccc2nc(-c3ccco3)c(-c3ccco3)nc2c1	8	89*	-1	0
CCOC(=O)c1[nH]c2c(c1C)C(=O)CC(c1cc(OC)ccc1OC)C2 (configuration not stated)	44*	7	0	1
c1ccc(-c2cc(-c3ccccc3)[n+](CCc3c[nH]c4ccccc34)c(-c3ccccc3)c2)cc1	70*	10	0	2
COc1cccc(/C=N/NC(=O)c2cc(-c3cccn3C)n[nH]2)c1O	38*	18	-1	0
COC(=O)C1CCN(C(=O)c2ccccc2F)CC1	2	21	0	0
O=C(CCN1CCN(c2ccccc2)CC1)N/N=C/c1ccc(O)c(O)c1O	4	70*	-1	1
O=C(O)c1cccc(-c2ccc(/C=N/n3cnnc3)o2)c1	0	19	0	2
O=C(O)Cn1nc(Cc2ccncc2)c2ccccc2c1=O	2	16	1	-1
CC(C)(C)C(=O)NCC(c1cccnc1)N1CCN(c2ccccc2)CC1 (configuration not stated)	-2	2	0	0
COc1ccc(OC)c(CNCc2ccco2)c1	4	4	0	1
COc1cc(/C=N/NC(=O)CCc2ccccc2)c([N+](=O)[O-])cc1OC	2	-11	1	-1
SMILES	TEAD-YAP block	MITF inh	FBW7 activator	GPR151 ag
COc1ccccc1NC(=O)c1cnc(N2CCN(c3ncccn3)CC2)c2ccccc12	60*	11	0	1
Cc1ccc2ccc(C(Nc3ccccn3)c3ccc(F)cc3)c(O)c2n1 (configuration not stated)	20	15	0	-1
CNc1nc(N2CC(C)OC(C)C2)nc(N)c1[N+](=O)[O-] (configuration not stated)	-15	14	1	0
Cc1ccc(S(=O)(=O)N2CCCCC2CCNC(=O)C(=O)NCc2cccs2)cc1 (configuration not stated)	48*	9	1	0
O=C(Nc1ccc2nc(NC(=O)C3CCCCC3)sc2c1)C1CCCCC1	40*	5	0	2
O=C(CCl)NCCOc1ccc(Cl)cc1Cl	41*	9	0	-1
NC(=O)c1ccc(-c2nc(C(=O)NCCCN3CCCC3=O)cs2)cc1	-3	20	0	0
O=C(c1cccc(N2CCCC2=O)c1)N1CCN(c2cccc(Cl)c2)CC1	44*	1	0	0
Cn1c(Sc2ccc([N+](=O)[O-])c3cnccc23)nnc1C(F)(F)F	-1	-12	0	1
CCN(CCN(C)C)Cc1ccc(F)c(Br)c1	8	27	0	-1
COCCNc1ncnc2scc(-c3ccccc3)c12	36*	-9	0	1
c1ccc(C2=NNC3(S2)C2CC4CC(C2)CC3C4)cc1 (configuration not stated)	-30	18	1	-1
